RE007 growth inh = qHTS Assay for Inhibitors of the HIV-1 protein Vpr. Potency, µM (series often up to 92.2 µM), without a hit: at the highest dose activity change, negative = less growth, usual class: inhibitors. S. pombe RE007 Vpr strain, BacTiter-Glo ATP luminescence, 24 h. hit rate 0.21% among 360,000; active = well fitted falling curve with a large enough effect; inconclusive = small, poorly fitted or top-dose-only effect; inactive = no such curve, though single readings can be large or run the other way; note: nearly all actives have a fitted effect of over 50% in size
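Fission yeast strain RE007, carrying one chromosomally integrated HIV-1 vpr copy, was seeded at OD 0.01 in PMG+AL medium with 23 nL pinned compound. After 24 h at 30 °C and 99% humidity, viability was read by BacTiter-Glo luminescence.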
Lassa entry inh = qHTS for Inhibitors of binding or entry into cells for Lassa Virus; Lassa virus pseudotype entry inhibition, cell reporter; Potency, µM (titrated, usually from 37.9 µM), for inactives: top-dose activity change, negative = inhibition, usual class: inhibitors; hit rate 1.2% among 300,000; AID 540256, 2011; calls by dose curve; tested in HEK293 cells; note: nearly all actives have a fitted effect of over 50% in size
Marburg entry inh = qHTS for inhibitors of binding or entry into cells for Marburg Virus; Marburg virus pseudotyped entry inhibition, cell reporter; Potency, µM (top dose mostly 37.8 µM), inactives show at the top dose activity change, negative = inhibition, actives largely listed as inhibitors; hit rate 1.8% among 300,000; AID 540276, 2011; calls by dose curve; tested in HEK293 cells
Sm TGR block = qHTS Assay for the Inhibitors of Schistosoma Mansoni Peroxiredoxins; Schistosoma mansoni thioredoxin glutathione reductase (TGR), Q962Y6; purified TGR, DTNB reduction, TNB absorbance 405 nm; AID 485364, 2010; hit rate 3% among 360,000; Potency, µM (top dose mostly 114 µM), without a hit: top-dose activity change, negative = inhibition, most hits filed as inhibitors; note: nearly all actives have a fitted effect of over 60% in size
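Kinetic colorimetric format: TGR-catalysed, NADPH-driven DTNB reduction monitored via TNB absorbance. Enzyme dispensed at 20 nM; compound exposure 15 min at room temperature before reaction start.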
FMDV inh = High Throughput Screening for Foot and Mouth Disease Virus Antivirals | FMDV antiviral cell-based qHTS | hit rate 1.2% among 410,000 | Potency, µM (titrated, usually from 57.9 µM), without a hit: at the top dose activity change, negative = inhibition, usual class: inhibitors; calls by dose curve; tested in HEK293T cells; note: read-out not given here; nearly all actives have a fitted effect of over 45% in size
HCV inhibitor = qHTS Assay for Inhibitors of Hepatitis C Virus (HCV). Huh7.5.1 HCVcc-Cre infection, luciferase reporter, 44 h. Potency, µM (top dose mostly 41.8 µM), for the others: at the highest dose activity change, negative = inhibition, actives largely listed as inhibitors. hit rate 3.4% among 340,000
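A cell-based infection assay in which seeded cells (1,000 per well) receive test compound after 4 h, are inoculated with HCVcc-Cre at approximately 0.5 moi, and are incubated 44 h before luminescence detection.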
The depositor's hits bear a star; ? = inconclusive; · = not tested or not shown; [ ] = remark or other dose. The list is not random: actives were taken first. Their share in the collection is about 7.2%. Unless noted, calls come from the whole dose curve; as a rule, active = well fitted curve in the direction sought with a large enough effect; inconclusive = small, poorly fitted or top-dose-only effect, or another doubt; inactive = no such curve, though single readings can be large; an effect the other way counts as inactive or inconclusive. % is set by controls: 0 for no effect and ±100 for the full control effect; potency is the fitted concentration of half-maximal effect.

SMILES	RE007 growth inh	Lassa entry inh	Marburg entry inh	Sm TGR block	FMDV inh	HCV inhibitor
CCOc1ccccc1NC(=S)Nc1ncccc1C	-26.1%	?	?	-26.6%	4.6%	6.31µM*
CCC1CN(C(=O)N2CCC(C(=O)N3CCN(c4ccccc4)CC3)CC2)c2ccccc2O1 (configuration not stated)	·	-29.5%[46.1 µM]	·	-2.6%	-13.2%	·
O=C(Nc1ccccc1N(C(=O)c1ccco1)S(=O)(=O)c1cccs1)c1ccco1	9.0%	-17.2%	?	44.7µM*	-17.4%	-25.6%
O=C(Cn1cnc2c(nnn2-c2ccc(F)cc2)c1=O)NCc1ccco1	-13.8%	-17.5%	3.2%	79.4µM*	-5.9%	12.2%
O=C(CSc1nnc(Cc2ccccc2)n1Cc1ccco1)NC1CCCC1	4.8%	-2.1%	-2.3%	?	24.4%	-8.6%
COc1ccc(C(=O)COC(=O)CCNS(=O)(=O)c2ccccc2)cc1Br	-9.5%	3.7%	-13.9%	-12.4%	-9.2%	11.3%
CCC(C)NS(=O)(=O)c1cccs1 (configuration not stated)	7.4%	0.7%	-10.1%	4.0%	-6.1%	?
CC(C)Oc1ccc(CCC(=O)N/N=C/c2ccc3c(c2)OCO3)cc1	-9.8%	?	-17.3%[46.1 µM]	13.2%	5.7%	-5.6%
CC1Cc2ccccc2N1CC(=O)Nc1ccc2c(c1)OCCCO2 (configuration not stated)	12.5%	·	·	-11.0%	29.7%	3.7%
O=C(Nc1ncc(S(=O)(=O)c2ccc([N+](=O)[O-])cc2)s1)c1cccnc1	15.6%	?	?	28.2µM*	-28.9%	-13.6%
Cc1ccc(S(=O)(=O)N2CC(=O)Nc3ccccc32)c(C)c1NS(C)(=O)=O	12.6%	1.3%[46.1 µM]	5.5%[46.1 µM]	-16.2%	-10.1%	17.5%
CC1CCN(c2ccc(C(=O)NCc3ccco3)cc2[N+](=O)[O-])CC1	3.8%	6.51µM*	?	-0.1%	2.8%	?
Cc1cc(Cl)ccc1NC(=S)Nc1ccccn1	-21.1%	25.0%	4.9%	-19.6%	34.6%	-9.2%
Cc1ccc(-c2nn(C)c(=O)c3ccccc23)cc1CNC(=O)/C=C/c1ccccc1	-6.3%	20.6µM*	?	1.1%	-24.9%	-52.5%
C[C@H]1O[C@@H](O[C@H]2[C@@H](O)C[C@H](O[C@H]3[C@@H](O)C[C@H](O[C@H]4CC[C@@]5(C)[C@H](CC[C@@H]6[C@@H]5CC[C@]5(C)[C@@H](C7=CC(=O)OC7)CC[C@]65O)C4)O[C@@H]3C)O[C@@H]2C)C[C@H](O)[C@@H]1O	-2.3%	0.206µM*	0.058µM*	0.8%	?	-11.0%[8.37 µM]
COc1ccc(CNC(=O)c2ccc(Cn3cc(Cl)cn3)o2)cc1	20.6%	-0.5%[46.1 µM]	-24.7%[46.1 µM]	14.1µM*	-19.0%	-2.7%
O=S(=O)(c1ccc(Cl)s1)N1CCN(C/C=C/c2ccccc2)CC1	4.7%	23.1µM*	?	4.3%	-29.8%	-7.0%
Cc1c(Cl)cccc1NC(=O)Cn1cc(C(=O)C2CCCCC2)c2ccccc21	·	?	?	-2.7%	?	·
COc1cccc(CN(C)Cc2c(O)ccc3ccccc23)c1	-15.8%	-33.7%[46.1 µM]	-9.8%[46.1 µM]	2.51µM*	12.0%	-1.2%
CCOC(=O)C1CCN(C(c2ccccc2)c2c(O)cc(C)n(Cc3ccco3)c2=O)CC1 (configuration not stated)	·	-1.9%[46.1 µM]	·	8.91µM*	-24.1%	·
Fc1ccc(-c2nnn(Cc3ccccc3Cl)n2)cc1	13.9%	?	?	1.2%	51.7%	2µM*
CC(O)c1nc(C(C)O)n(CC(=O)c2ccccc2)n1 (configuration not stated)	-1.9%	·	·	44.7µM*	-16.3%	1.9%
NC(=O)Cn1c(=O)n(CCCCCC(=O)NCc2ccc(F)cc2)c(=O)c2sccc21	·	-4.3%[46.1 µM]	6.8%[46.1 µM]	3.3%	-2.2%	·
CCOC(=O)c1ccc(NC(=O)c2nc(SCc3ccccc3F)ncc2Cl)cc1	·	4.9%[46.1 µM]	7.4%[46.1 µM]	-2.3%	-17.3%	·
CC(C)CCn1c(=O)c2sccc2n2c(CCCC(=O)NC3CCC(C)CC3)nnc12 (configuration not stated)	·	13.6%[46.1 µM]	·	-0.5%	-4.5%	·
SMILES	RE007 growth inh	Lassa entry inh	Marburg entry inh	Sm TGR block	FMDV inh	HCV inhibitor
Fc1ccc2nc(-c3ccccc3)ccc2c1	-27.8%	·	·	·	29.3%	·
Cc1cc(OCC(=O)Nc2nc3c(s2)CCCC3)cc(C)c1Cl	·	1.8%[46.1 µM]	17.3%[46.1 µM]	-6.3%	-10.2%	·
Cc1ccc(CSc2nnc(SCC(=O)N/N=C/c3c(C)nn(-c4ccccc4)c3C)s2)cc1	-7.9%	8.2µM*	?	-1.1%	0.0%	?
Cc1cc(C)c(S(=O)(=O)Nc2cc(Cl)c3oc4c(c3c2)C(=O)CCC4)cc1C	·	12.6%[46.1 µM]	10.0%[46.1 µM]	0.0%	37.0%	·
CCOC(=O)[C@]12Cc3cc(OC)ccc3[C@H]1N(Cc1ccccc1)C(=O)c1cc(OC)ccc12	-8.2%	·	·	·	-14.9%	·
c1cncc(-c2nc(NCCN3CCOCC3)c3ccccc3n2)c1	·	·	·	·	-2.2%	·
COCCN1CCN(C(=O)c2cnn(-c3nccc(-c4ccco4)n3)c2C2CC2)CC1	·	·	·	·	5.0%	·
N=c1n(CCN2CCCC2)c2ccccc2n1CC(O)c1ccc(Cl)c(Cl)c1 (configuration not stated)	8.3%	·	·	0.0%	?	11.2µM*
CN(C)CC(CCC(CN(C)C)C(=O)c1ccccc1)C(=O)c1ccccc1 (configuration not stated)	1.3%	-30.5%	12.6µM*	2µM*	28.2µM*	?
CC(C)(C)OC(=O)COc1cc(OCC(=O)OC(C)(C)C)c2c(=O)cc(-c3ccccc3)oc2c1	-7.2%	?	?	-6.4%	?	10µM*
Cn1c(=O)c(=O)n(C)c2cc(N3CCCC3)c(NC(=O)c3ccccc3Cl)cc21	·	9.7%[46.1 µM]	3.4%[46.1 µM]	-1.0%	-19.3%	·
Cc1ccc2nc(SCC(=O)NCc3ccco3)c(C#N)cc2c1	-0.5%	9.2%	-22.0%[46.1 µM]	?	27.6%	0.1%
Cc1cc(C)cc(NC(=O)c2ccc3oc(=O)c(S(=O)(=O)c4ccc(F)cc4)cc3c2)c1	·	-9.2%[46.1 µM]	?	2.4%	20µM*	·
CCOC(=O)C1CCN(C(c2ccc(C)cc2)c2sc3nc(-c4ccco4)nn3c2O)CC1 (configuration not stated)	·	14.6%[46.1 µM]	·	-5.7%	-1.0%	·
C=CCn1c(-c2cccs2)nc2nc3ccccc3nc21	0.0%	1.9%	8.4%	3.8%	-12.9%	17.0%
O=C(c1ccco1)N1CCN(C(=O)c2cccn3c(=O)c4c5c(sc4nc23)CCCC5)CC1	-6.5%	·	·	·	-1.3%	-6.9%
COc1ccccc1CNC(=S)NC1CCCCC1	11.3%	8.91µM*	?	-7.7%	-5.2%	-26.5%
COCC1CCCN(Cc2ccc3c(c2)CN(C(=O)c2ccc(OC)nc2OC)CCO3)C1 (configuration not stated)	·	·	·	·	2.5%	·
O=c1c(-c2cccs2)nc2cnc(N3CCOCC3)nc2n1Cc1cccs1	·	·	·	·	-22.0%	·
COc1ccc(F)cc1C(=O)C1CCCN(Cc2cn(C)c3ccccc23)C1 (configuration not stated)	-3.7%	?	14.6µM*	-15.1%	-21.1%	?
COc1ccc(CNC(=O)c2c(Nc3ccccc3C)sc(C(=O)c3ccccc3)c2N)cc1	·	?	·	-3.0%	0.0%	·
Cc1ccc(NC(=O)C(=O)Nc2ccccn2)cc1	-13.6%	2.91µM*	1.12µM*	1.5%	?	5.2%
O=C(CN1CCN(c2ccccc2)CC1)Nc1ccccc1Sc1ccccc1	5.0%	?	4.47µM*	-6.8%	-0.9%	?

From PubChem
